Data taken from PubChem BioAssay (NCATS).
Where “and” joins values, the source holds several entries; their conditions need not be identical. Equal values may be shown once. Inconclusive results are not listed. A structure can be active in one record and inactive in another. Calls of active or inactive are those of the source. The call rests on the fitted dose curve; in most records, active means well fitted curve in the direction sought with a large enough effect; inconclusive means small, poorly fitted or top-dose-only effect, or another doubt; inactive means no such curve, though single readings can be large; an effect the other way counts as inactive or inconclusive.

Legend:
[1] = Viability qHTS for spleen associated tyrosine kinase inhibitor (SYKi) naive MV4-11 cells (AID 1963823); further: nearly all actives have a fitted effect of over 40% in size
Method in brief: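 Seeding of 500 SYKi-naive MV4-11 cells per well onto pre-dispensed compounds preceded a 72 hr incubation at 37 C. Luminescent CellTiter-Glo signal, read after 10 min at room temperature, reflected viable cells.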

[2] = Viability qHTS for spleen associated tyrosine kinase inhibitor (SYKi) drug resistant MV4-11 cells (AID 1963824); further: nearly all actives have a fitted effect of over 35% in size
Method in brief: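 SYK inhibitor-resistant MV4-11 AML cells, 500 per well, added to predispensed compounds and incubated 72 hr at 37 C, 5% CO2. Viability measured by CellTiter-Glo luminescence after 10 min at room temperature.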

[3] = Quantitative highthroughput screen to assess conditional lethalithy of NOMO1 cells grown in RPMI1640 with untreated serum (RPMI+s) (AID 1963876); further: nearly all actives have a fitted effect of over 35% in size;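 on Viability: 100% = DMSO wells and 0% = empty wells without cells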
Method in brief: (§1)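 Each medium arm—HPLM with 10% dialyzed FBS, or RPMI1640 with 5 mM glucose and 10% untreated or dialyzed FBS—was screened against an 11-point, 3-fold compound titration for 48 h at 37 °C, with CellTiter-Glo luminescence as endpoint.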

[4] = Quantitative highthroughput screen to assess conditional lethalithy of NOMO1 cells grown in RPMI1640 with dialyzed fetal bovine serum (RPMI+ds) (AID 1963877); further: nearly all actives have a fitted effect of over 30% in size;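 on Viability: series mostly up to about 46 µM; 100% = DMSO control wells and 0% = empty wells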
Method in brief: as §1

[5] = Quantitative highthroughput screen to assess conditional lethalithy of SEM cells grown in RPMI1640 with unreated serum (RPMI+s) (AID 1963883); further: nearly all actives have a fitted effect of over 35% in size;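 on Viability: 100% = DMSO wells and 0% = empty wells without cells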
Method in brief: as §1

[6] = Cellular viability qHTS for adrenocortical cancer (ACC) cell line SW-13 (AID 1963989); details: SW-13 ACC cells viability, CellTiter-Glo, 48 h; activity (max response): stronger effect = lower value; further: nearly all actives have a fitted effect of over 65% in size;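 on activity (max response): cells grown in serum-free medium with ITS supplement; on the % scale 0 is the no-effect control and ±100 the full control effect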
Method in brief: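 Luminescent ATP read-out (CellTiter-Glo, 20 min at room temperature) measured metabolically competent SW-13 cells after 48 h compound treatment. Final concentrations spanned up to 46 uM; bortezomib served as positive control.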

[7] = Cellular viability qHTS for adrenocortical cancer (ACC) cell line NCI-H295R (AID 1963990); further: nearly all actives have a fitted effect of over 60% in size
Method in brief: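 IC50 and maximal efficacy derive from four-parameter logistic modelling of titration curves, with reads scaled between DMSO-only wells (0%) and doxorubicin hydrochloride (100% inhibition). Compounds spanned up to 46 uM over 48 h.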

[8] = Quantitative highthroughput screen to assess conditional lethalithy of P12 Ichikawa cells grown in RPMI1640 with dialyzed fetal bovine serum (RPMI+ds) (AID 1963880); details: Potency: P12-Ichikawa viability; further: nearly all actives have a fitted effect of over 35% in size;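 on Viability: 100% = DMSO wells and 0% = empty wells on each plate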
Method in brief: as §1

[9] = Quantitative highthroughput screen to assess conditional lethalithy of P12 Ichikawa cells grown in RPMI1640 with untreated serum (RPMI+s) (AID 1963881); details: Potency: viability; further: nearly all actives have a fitted effect of over 35% in size;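 on Viability: series mostly up to about 46 µM; 100% = DMSO wells and 0% = empty wells without cells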
Method in brief: as §1

[10] = Quantitative highthroughput screen to assess conditional lethalithy of SEM cells grown in RPMI1640 with dialyzed fetal bovine serum (RPMI+ds) (AID 1963884); further: nearly all actives have a fitted effect of over 35% in size;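 on Viability: series mostly up to about 46 µM; 100% = DMSO control wells and 0% = empty wells without cells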
Method in brief: as §1

[11] = Quantitative highthroughput screen to assess conditional lethalithy of NOMO1 cells grown in Human Plasma-Like Medium with dialyzed fetal bovine serum (HPLM+ds) (AID 1963878); further: nearly all actives have a fitted effect of over 35% in size;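 on Viability: 100% = DMSO wells and 0% = empty wells on each plate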
Method in brief: as §1

[12] = Quantitative highthroughput screen to assess conditional lethalithy of P12 Ichikawa cells grown in Human Plasma-Like Medium with dialyzed fetal bovine serum (HPLM+ds) (AID 1963879); details: Potency: viability; further: nearly all actives have a fitted effect of over 35% in size; on Viability: series mostly up to about 46 µM
Method in brief: as §1

[13] = Quantitative highthroughput screen to assess conditional lethalithy of SEM cells grown in Human Plasma-Like Medium with dialyzed fetal bovine serum (HPLM+ds) (AID 1963882); further: nearly all actives have a fitted effect of over 35% in size; on Viability: series mostly up to about 46 µM
Method in brief: as §1
Potency means the concentration at half of the fitted maximal effect.

C[C@@H]1C[C@@H]([C@H](O)CC2CC(=O)NC(=O)C2)C(=O)[C@@H](C)C1
active: Potency [1] 376 nM and 417 nM | Potency [2] 841 nM and 590 nM | Potency [3] 1660 nM | Potency [4] 1660 nM | Potency [5] 332 nM | Potency [6] 1.84 µM and 1.78 µM | Potency [7] 920 nM and 1 µM

CC[C@H]1/C=C\C=C/C[C@@H](C)[C@H](O)[C@@](C)(O)C(=O)[C@@H](C)[C@H](O)[C@@H](C)C(=O)[C@@H](C)[C@H](O)[C@@H](C)/C=C\C(=O)O[C@@H]2[C@H](C)[C@H](CC1)O[C@]1(CC[C@H](C)[C@H](C[C@@H](C)O)O1)[C@H]2C
active: Potency [1] 9.2 nM | Potency [2] 6.5 nM

CC1=C(O)C(=O)C=C2C1=CC=C1[C@@]2(C)CC[C@@]2(C)[C@@H]3C[C@](C)(C(=O)O)CC[C@]3(C)CC[C@]12C
active: Potency [1] 590 nM | Potency [2] 468 nM | Potency [4] 2640 nM | Potency [8] 2640 nM | Potency [9] 2960 nM | Potency [5] 2640 nM | Potency [10] 1870 nM | Potency [6] 4.47 µM | Potency [7] 6.31 µM

N#Cc1ccccc1-c1cc(-c2ccccn2)cn(-c2ccccc2)c1=O
inactive: Potency [1] | Potency [2]

C/C=C(\C)C(O)C(C)/C=C(C)/C=C/C/C(C)=C/Cc1nc(OC)c(OC)c(O[C@@H]2O[C@@H](C)[C@H](O)[C@@H](O)[C@H]2O)c1C (stereo partly specified)
active: Potency [1] 100 nM | Potency [2] 252 nM

CCCC[N+]1(C)[C@H]2CC(OC(=O)[C@H](CO)c3ccccc3)C[C@H]1[C@H]1O[C@H]12 (stereo partly specified)
inactive: Potency [1] | Potency [2] | Potency [12] | Potency [5] | Potency [10] | activity (max response) [6] -1.99% | Potency [7]
active: Potency [11] 11800 nM

COC(=O)C1(C)CCC(O)C2(C)c3cc(O)c(C(C)C)cc3C(O)C(OC(C)=O)C12 (stereo unspecified)
inactive: Potency [1] | Potency [2]

CC1(N2CCC(n3c([C@@H]4CCCNC4)nc4ccccc43)CC2)CCCCCCC1
inactive: Potency [10]
active: Potency [1] 6510 nM | Potency [2] 9.2 µM and 7.42 µM | Potency [4] 16600 nM | Potency [8] 13200 nM | Potency [6] 28.2 µM | Potency [7] 17.8 µM

CC(C)c1cccc(C(C)C)c1O
inactive: Potency [1] | Potency [2] | Potency [3] | Potency [4] | Potency [12] | Potency [8] | Potency [10] | activity (max response) [6] 18.8% and -6.92%
inactive and 23.1 µM (active): Potency [7]

COC1=CC(=O)O[C@@H](/C=C/c2ccccc2)C1
inactive: Potency [1] | Potency [2]

CCNC(=O)C[C@@H]1N=C(c2ccc(Cl)cc2)c2cc(OC)ccc2-n2c(C)nnc21
inactive: activity (max response) [6] -15.2% | Potency [7]
active: Potency [1] 411 nM and 417 nM | Potency [2] 461 nM and 417 nM | Potency [3] 9350 nM | Potency [11] 5900 nM | Potency [5] 1050 nM

CC(C)C[C@H](CN)CC(=O)O
inactive: Potency [1] | Potency [2] | Potency [11] | Potency [12] | Potency [8] | activity (max response) [6] 8.17%

CC(NC(C)(C)C)C(=O)c1cccc(Cl)c1 (stereo unspecified)
inactive: Potency [1] | Potency [2] | Potency [3] | Potency [4] | Potency [12] | Potency [9] | activity (max response) [6] 8.14% and 1.12% | Potency [7]

Cc1[nH]nc2ccc(-c3cncc(OC[C@@H](N)Cc4c[nH]c5ccccc45)c3)cc12
active: Potency [1] 46.8 nM | Potency [2] 65.1 nM and 105 nM | Potency [11] 526 nM | Potency [12] 1660 nM | Potency [13] 187 nM | Potency [5] 590 nM | Potency [6] 0.708 µM | Potency [7] 2.24 µM

COc1ccc(C(=O)c2c(C)n(CCN3CCOCC3)c3ccccc23)cc1
inactive: Potency [3] | Potency [4] | Potency [11] | Potency [13]
active: Potency [1] 26600 nM | Potency [2] 16600 nM | Potency [7] 14.6 µM
